# Test results from PubChem BioAssay (Tox21).
# “And” between values parts separate entries of the source, which are not always exact repeats. Equal entries are not always repeated. Records with an inconclusive call do not appear. Entries that show only a call come without a potency. Some compounds were tested as several samples or in several runs, with calls that do not always agree. The source made the active and inactive calls. The call rests on the fitted dose curve; in most records, active means well fitted cell-killing curve with a large enough effect in the repeat runs; inconclusive means weak or mixed curves, or effect the other way; inactive means flat fitted curve, though single readings scatter.
# Experiment: qHTS assay to identify small molecule that activate the aryl hydrocarbon receptor (AhR) signaling pathway - cell viability counter screen (AID 743086); further: nearly all actives have a fitted effect of over 45% in size;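 on viability change, negative = cytotoxic: HepG2 liver cells carrying the AhR DRE luciferase reporter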
# Conditions: HepG2-AhR-luc viability, CellTiter-Fluor, 24 h; series mostly up to 70.3 µM
# Text: U.S. Tox21 Program National Center for Advancing Translational Sciences [NCATS] NIH Chemical Genomics Center [NCGC] U.S. Environmental Protection Agency [EPA] National Institutes of Environmental Health Sciences [NIEHS] National Toxicology Program [NTP] U.S. Food and Drug Administration [FDA] Tox21 Assay overview: The Aryl hydrocarbon Receptor (AhR), a member of the family of basic helix-loop-helix transcription factors, is crucial to adaptive responses to environmental changes. AhR mediates cellular responses to environmental pollutants such as aromatic hydrocarbons through induction of phase I and II enzymes but also interacts with other nuclear receptor signaling pathways A cell based HepG2-AhR-luc assay (HG2L7.5c1 cell line, developed by Dr. Michael S. Denison, University of California at Davis) was used to assess the activation of AhR. HepG2 (human hepatocellular carcinoma) cells were stably transfected with an Ah receptor-responsive firefly luciferase reporter gene plasmid containing 20 dioxin responsive elements and luciferase reporter gene. Increased luciferase activity can be used to identify the compounds that induce AhR activation. The cytotoxicity of the compounds screened against the HepG2-AhR-luc cell line was tested in parallel by measuring the cell viability using CellTiter-Fluor assay in the same wells.
# Tox21 Assay Protocol Summary: 4000 cells in 5 uL/well were dispensed into white wall/solid bottom 1536-well plates using a Multidrop Combi (Thermo Fisher Scientific Inc., Waltham, MA) dispenser. After the assay plates were incubated at 37C for 5 h, 23 nL of compound or DMSO vehicle was transferred to the assay plates by a pintool station (Kalypsys, San Diego, CA). The plates were incubated at 37C for 24 hr. For cell viability measurement, 1 ul/well of CellTiter-Fluor reagent (Promega, Madison, WI) was added into the assay plates using a Flying Reagent Dispenser (FRD) (Aurora Discovery, CA),and then the assay plates were incubated at 37C for 30 min. The fluorescence intensity in the plates was measured using a ViewLux plate reader (PerkinElmer, Shelton, CT), followed by the addition of 4 uL of ONE-Glo Luciferase Assay reagent (Promega) using an FRD (Aurora Discovery). After the assay plates were incubated at room temperature for 30 min, luminescence intensity was measured using a ViewLux plate reader (Perkin Elmer).
# Potency means the concentration at half of the fitted maximal effect.
Structure (SMILES),Potency,"viability change, negative = cytotoxic"
CNC(=O)CSP(=O)(OC)OC,inactive,
C#CC1(O)CCCCC1,inactive,
Oc1cccc(Cl)c1Cl,inactive,
O=C(N[C@@H]1N=C(c2ccccc2F)c2cccc3c2N(CC3)C1=O)c1cc2ccccc2[nH]1,inactive,
CN(C)C(=S)SSC(=S)N(C)C,inactive and 154 nM (active),
O=[N+]([O-])[O-].[Tl+],inactive,
CC(=O)[O-].CC(=O)[O-].[Co+2],inactive,
N#CCCl,inactive,
CC(C)(C)c1ccc(OP(=O)(Oc2ccccc2)Oc2ccccc2)cc1,inactive,
CC(=O)[O-].CC(=O)[O-].CC(=O)[O-].[Sb+3],,5.29% [at 8.47 µM] (inactive)
CC(O)C(=O)[O][Hg][c]1ccccc1 (stereo not given),4.86 µM (active),
Cc1ccccc1OP(=O)(Oc1ccccc1C)Oc1ccccc1C,inactive,
O=S1(=O)OCC2C(CO1)C1(Cl)C(Cl)=C(Cl)C2(Cl)C1(Cl)Cl (stereo not given),inactive,
CO/N=C(\C(=O)OC)c1ccccc1CO/N=C(\C)c1cccc(C(F)(F)F)c1,inactive,
Nc1ccccc1-c1ccccc1,inactive,
CCC1COC(Cn2cncn2)(c2ccc(Cl)cc2Cl)O1 (stereo not given),inactive,
CCOP(=S)(OCC)SC(CCl)N1C(=O)c2ccccc2C1=O (stereo not given),inactive,
Cc1cccc(Cc2cnc[nH]2)c1C,inactive,
CCCCN(CCCC)C(=S)S,inactive,
Cc1ccc(C)c2ccccc12,inactive,

Structure (SMILES),Potency,"viability change, negative = cytotoxic"
CCN(CC)CCc1c[nH]c2ccccc12,inactive,
Clc1ccc(C(Cl)(Cl)Cl)cc1Cl,inactive,
CC(Cl)CCl (stereo not given),inactive,
N#Cc1ccc(N(CC(N)=O)CC(F)(F)F)cc1C(F)(F)F,inactive,
CN1C(=O)[C@@H](NC(=O)c2cc3ccccc3[nH]2)N=C(c2ccccc2)c2ccccc21,inactive,
CSSC,inactive,
O=[N+]([O-])c1cccc2cccc([N+](=O)[O-])c12,inactive,
O=C(O)CCCCCCNC1c2ccccc2CCc2ccccc21,inactive,
CC(C)N(C(=O)SC/C(Cl)=C/Cl)C(C)C,inactive,
NC(=O)C(Cl)Cl,inactive,
C=CCBr,inactive,
CSC1=N[C@@](C)(c2ccccc2)C(=O)N1Nc1ccccc1,inactive,
Clc1c(Cl)c(Cl)c(Cl)c(Cl)c1Cl,,3.05% [at 8.47 µM] (inactive)
N#CSCc1ccccc1,inactive,
CNN,inactive,
CCn1cc[n+](C)c1 (tested in a mixture with another compound),inactive,
COP(=O)(OC)O/C(=C\Cl)c1cc(Cl)c(Cl)cc1Cl,inactive,
Brc1cccc(-c2ccccc2)c1,inactive,
Cc1cnc2c(C(=O)O)c(Cl)ccc2c1,inactive,
Brc1ccc(Oc2ccc(Br)cc2Br)c(Br)c1,inactive,
